Results reported in PubChem BioAssay AID360 (National Center for Advancing Translational Sciences (NCATS), 2006).
Out of some 48,000 compounds screened, about 550 (1.1%) were called active. Roughly 4% stayed inconclusive and do not appear here. Many of the other results were omitted from the sample, so actives are more common in it than they were. Values without a mark were called inactive. No stated cut-off is given here; in the data, active means potency below about 15 µM; inconclusive means mostly about 16 µM to 33 µM; inactive means weaker than that.
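Further: the screen sought inhibitors.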
Potency means the concentration at half of the fitted maximal effect.

What follows are molecules tested against Lysosomal acid glucosylceramidase (Homo sapiens) (UniProt P04062) (assay: Glucocerebrosidase). Conditions: purified enzyme, resorufin glucoside fluorescence (screen aimed at inhibitors), 20 min.
Sequence of Lysosomal acid glucosylceramidase (Homo sapiens) (P04062 whole entry, looked up): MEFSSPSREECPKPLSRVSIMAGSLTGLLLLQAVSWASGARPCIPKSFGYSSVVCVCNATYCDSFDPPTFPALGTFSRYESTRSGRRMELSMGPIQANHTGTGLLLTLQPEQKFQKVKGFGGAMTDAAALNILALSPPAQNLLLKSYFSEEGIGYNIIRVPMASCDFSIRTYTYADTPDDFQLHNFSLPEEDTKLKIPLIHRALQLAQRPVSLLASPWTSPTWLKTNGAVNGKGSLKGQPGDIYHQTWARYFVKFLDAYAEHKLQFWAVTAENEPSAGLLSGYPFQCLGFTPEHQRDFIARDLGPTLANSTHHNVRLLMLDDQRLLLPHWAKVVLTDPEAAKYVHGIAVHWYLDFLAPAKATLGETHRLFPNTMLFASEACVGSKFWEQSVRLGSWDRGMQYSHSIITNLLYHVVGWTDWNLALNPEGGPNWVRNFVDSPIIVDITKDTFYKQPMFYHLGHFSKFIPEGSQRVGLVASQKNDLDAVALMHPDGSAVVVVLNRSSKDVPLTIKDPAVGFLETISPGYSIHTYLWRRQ
Summary of the method: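 Compounds titrated against 0.2 nM normal enzyme, 30 uM resorufin beta-D-glucopyranoside substrate, citrate/phosphate buffer with taurocholate and tween-20, pH 5.9. Reaction ran 20 min at room temperature; fluorescence (Ex 548/Em 600) gave AC50.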
`Fc1ccc(OCc2nn3c(Cn4nnc5ccccc54)nnc3s2)cc1` gave a Potency of over 76.9 µM.
In the case of `Cc1cccc(NC(=O)C2CCCN2S(=O)(=O)c2ccc(F)cc2)c1C` (stereo not given), the Potency is reported as over 76.9 µM.
In the case of `O=S(=O)(NCc1ccccn1)c1ccc(Br)s1`, the Potency is reported as over 76.9 µM.
Molecule `CC(=O)N1CSCC1C(=O)O` (stereo not given) has a Potency of over 76.9 µM.
In the case of `O=C(NCc1ccc(Cl)cc1)c1cc2c(nc3sccn32)s1`, the Potency is reported as 8.26 µM (active).
Work on `CN(C(=O)COc1ccccc1)c1nnc(-c2ccncc2)s1` yielded a Potency of over 76.9 µM.
For `COc1ccc(C2C(C(=O)Nc3ccccc3OC)=C(C)Nc3nnnn32)c(OC)c1` (stereo not given), the Potency was over 76.9 µM.
Work on `Cc1ccc(NC(=O)NCC(c2cccnc2)N2CCOCC2)cc1` (stereo not given) yielded a Potency of over 76.9 µM.
`CC(Oc1ccc(Cl)cc1)C(=O)Nc1ncccn1` (stereo not given) showed a Potency of over 76.9 µM.
Molecule `CCN(CC)S(=O)(=O)N1CCC(C(=O)NC(C)CCc2ccccc2)CC1` (stereo not given) has a Potency of over 76.9 µM.
For `O=C(NCCCN1CCOCC1)c1cc(-c2ccc(Cl)cc2)on1`, the Potency was over 76.9 µM.
`COc1ccc(C2C3=C(CC(C)(C)CC3=O)Oc3ncn4nc(-c5cccnc5)nc4c32)cc1OC` (stereo not given) showed a Potency of over 76.9 µM.
`CCCCN(C)C(=O)C1CCN(Cc2ccccn2)CC1` was tested, and the Potency was over 76.9 µM.
`COc1ccc(N2CCN(Cc3cc(=O)oc4ccc5ccccc5c34)CC2)cc1` was tested, and the Potency was 5.96 µM (active).
For `Cc1nc(SCC(=O)Nc2cc(C)on2)c2c(C)c(C)sc2n1`, the Potency was over 76.9 µM.
`O=C(Cn1c(-c2ccc(Cl)cc2)noc1=O)N1CCN(c2ccccc2F)CC1` showed a Potency of over 76.9 µM.
With `O=C(Nc1ccccc1C(F)(F)F)c1cc(-c2ccc(O)cc2)on1` the Potency was 13.4 µM (active).
Work on `CCOC(=O)c1c(C)nc(-c2ccccc2)nc1NC(=O)C(C)C` yielded a Potency of over 76.9 µM.
Molecule `CC1(C)CC(=O)C=C(NCCCN2CCCC2=O)C1` has a Potency of over 76.9 µM.
`CCOC(=O)C1CCN(C(=O)Cn2cc(C#N)c3ccccc32)CC1` gave a Potency of over 76.9 µM.
For `CCNC(=O)CN(c1ccc(C)cc1)S(=O)(=O)c1ccc(SC)cc1`, the Potency was over 76.9 µM.
`Cc1ccc(S(=O)(=O)N(C)CC(=O)N2CCc3ccccc32)cc1` was tested, and the Potency was over 76.9 µM.
`O=C(Nc1cnccn1)c1cccnc1` gave a Potency of over 76.9 µM.
In the case of `COC(=O)c1ccc(C2C3=C(Nc4nnnn42)c2ccccc2OC3)cc1` (stereo not given), the Potency is reported as 8.19 µM (active).
`O=C(COc1ccc(F)cc1)N(CC1=CCS(=O)(=O)C1)c1ccccc1` gave a Potency of over 76.9 µM.
In the case of `Cc1occc1C(=O)Nc1cccc(Cn2cccn2)c1`, the Potency is reported as over 76.9 µM.
Work on `CCn1c2c(c3ccc(OC)cc31)CCCC2=O` yielded a Potency of over 76.9 µM.
In the case of `Cc1cc(C)c2c(n1)nn1c(N3CCOCC3)cc(C)nc21`, the Potency is reported as over 76.9 µM.
`CC(C)(C)NC(=O)Cn1nnc(-c2ccccc2Cl)n1` was tested, and the Potency was 15.2 µM (active).
`CCNc1nc(N)nc(Oc2ccc(OCC)nn2)n1` gave a Potency of over 76.9 µM.
In the case of `COc1ccc2[nH]c(=O)c(CN(Cc3nnnn3CCc3ccccc3)CC3CCCO3)cc2c1` (stereo not given), the Potency is reported as 35.8 µM.
In the case of `O=C(CN1CCN(c2nc(-c3ccccc3)cs2)CC1)NCc1ccc2c(c1)OCO2`, the Potency is reported as over 76.9 µM.
With `CC(C)NS(=O)(=O)c1ccc(CCC(=O)N2CCOCC2)cc1` the Potency was over 76.9 µM.
`O=C(CSc1nnc(-c2ccco2)n1CC1CCCO1)c1ccccc1` (stereo not given) gave a Potency of over 76.9 µM.
In the case of `CCN1C(=O)/C(=C\N2CCN(c3cccc(Cl)c3)CC2)SC1=S`, the Potency is reported as 7.83 µM (active).
Work on `CCn1nnc(NC(=O)c2cc(Cl)c(OC)c(Cl)c2)n1` yielded a Potency of over 76.9 µM.
`CCOc1ccc(NC(=O)N2CCN(CC)CC2)cc1` was tested, and the Potency was 11.1 µM (active).
Molecule `Cc1cc(-n2nc(C)cc2C)n2ncc(-c3ccccc3)c2n1` has a Potency of over 76.9 µM.
In the case of `O=S(=O)(c1cccc(-c2nnc(SC(F)F)n2-c2ccccc2)c1)N1CCCCC1`, the Potency is reported as over 76.9 µM.
In the case of `Cc1nc(SCC(=O)Nc2cc(C)on2)c2c3c(sc2n1)CCCC3`, the Potency is reported as 15.3 µM (active).
`CC1CCCCN1CC(=O)NCc1ccc2c(c1)OCO2` (stereo not given) showed a Potency of over 76.9 µM.
In the case of `CCn1c(COc2ccccc2)nnc1SCC(=O)Nc1ccc2c(c1)OCCO2`, the Potency is reported as over 76.9 µM.
For `Cc1ccccc1-c1nnn(CC(=O)c2ccc(S(=O)(=O)N3CCCC3)cc2)n1`, the Potency was over 76.9 µM.
For `CC(C)CCNc1nc(N2CCCC2)c2c(c1C#N)CCN(C)C2`, the Potency was 12.7 µM (active).
Work on `COC(=O)c1ccc2c(=O)n(CC3CCCO3)c(=S)[nH]c2c1` (stereo not given) yielded a Potency of over 76.9 µM.
Work on `N#Cc1c(N)sc2c1CCN(C(=O)OCc1ccccc1)C2` yielded a Potency of over 76.9 µM.
Molecule `Cc1ccc(S(=O)(=O)N2CCN(C(=O)CCC(=O)NC3CCCc4ccccc43)CC2)cc1` (stereo not given) has a Potency of over 76.9 µM.
`Cc1cc(C(=O)COC(=O)CCCN2C(=O)c3ccccc3C2=O)c(C)n1C` was tested, and the Potency was over 76.9 µM.
`CCCCC(=O)Nc1ccc2c(c1)OCCO2` was tested, and the Potency was over 76.9 µM.
For `COc1ccc(-c2nnc(SCC(=O)c3ccco3)n2-c2ccccc2)cc1`, the Potency was over 76.9 µM.
In the case of `CNC(=O)c1nnn(-c2ccccc2)c1C(=O)NC`, the Potency is reported as over 76.9 µM.
With `O=C(CSc1n[nH]c(-c2cccnc2)n1)Nc1ccnc2ccccc12` the Potency was over 76.9 µM.
In the case of `CC(C)C(c1nnnn1C1CCCC1)N1CCN(c2ccccc2F)CC1` (stereo not given), the Potency is reported as 45 µM.
Molecule `O=C(Nc1cccc(NC(=O)N2CCN(c3ccccc3)CC2)c1)N1CCN(c2ccccc2)CC1` has a Potency of over 76.9 µM.
In the case of `O=C(O)CCC(=O)N(Cc1cccs1)Cc1cccs1`, the Potency is reported as over 76.9 µM.
